Screening results as filed in PubChem.
Only some compounds are listed: those with a hit (about 5.4% of all), similar ones and a draw of the others.
Calb FLC: affects C. albicans growth with fluconazole; growth inhibition, % (no concentration beside the values); AID 1979; 300,000 compounds, 0.57% hits; C. albicans CaCi-2 (fluconazole-resistant clinical isolate) + fluconazole, Alamar Blue growth, 48 h;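 active = growth inhibition above about 58% in most replicates, limit read from the data, passing the limit was not always enough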;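 also: all wells also contain fluconazole at 8 µg/ml as a sub-toxic cotreatment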
Mdm2-MdmX inh: disrupts the human Mdm2-MdmX interaction; AID 485346; inhibition, % at 8 µM; 330,000 compounds, 3% hits; O15151+Q00987; SaOS-2 split-luciferase Mdm2/MdmX complementation, luminescence;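 active = inhibition of at least 50% at 8 µM in the primary screen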
Target sequence (O15151 whole entry, looked up): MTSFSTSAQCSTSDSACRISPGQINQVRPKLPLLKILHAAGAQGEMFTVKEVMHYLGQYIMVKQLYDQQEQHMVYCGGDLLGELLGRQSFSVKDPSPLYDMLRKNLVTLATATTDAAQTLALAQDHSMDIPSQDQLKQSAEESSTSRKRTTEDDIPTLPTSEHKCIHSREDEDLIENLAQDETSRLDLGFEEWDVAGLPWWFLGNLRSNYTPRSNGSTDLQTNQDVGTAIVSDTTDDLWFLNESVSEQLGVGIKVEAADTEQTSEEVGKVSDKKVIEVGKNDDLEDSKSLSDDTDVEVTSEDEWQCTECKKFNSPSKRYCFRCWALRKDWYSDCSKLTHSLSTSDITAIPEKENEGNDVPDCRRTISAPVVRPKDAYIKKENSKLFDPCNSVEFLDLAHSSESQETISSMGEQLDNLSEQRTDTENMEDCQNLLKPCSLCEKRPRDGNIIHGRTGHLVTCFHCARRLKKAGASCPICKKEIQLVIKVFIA
Target sequence (Q00987 whole entry, looked up): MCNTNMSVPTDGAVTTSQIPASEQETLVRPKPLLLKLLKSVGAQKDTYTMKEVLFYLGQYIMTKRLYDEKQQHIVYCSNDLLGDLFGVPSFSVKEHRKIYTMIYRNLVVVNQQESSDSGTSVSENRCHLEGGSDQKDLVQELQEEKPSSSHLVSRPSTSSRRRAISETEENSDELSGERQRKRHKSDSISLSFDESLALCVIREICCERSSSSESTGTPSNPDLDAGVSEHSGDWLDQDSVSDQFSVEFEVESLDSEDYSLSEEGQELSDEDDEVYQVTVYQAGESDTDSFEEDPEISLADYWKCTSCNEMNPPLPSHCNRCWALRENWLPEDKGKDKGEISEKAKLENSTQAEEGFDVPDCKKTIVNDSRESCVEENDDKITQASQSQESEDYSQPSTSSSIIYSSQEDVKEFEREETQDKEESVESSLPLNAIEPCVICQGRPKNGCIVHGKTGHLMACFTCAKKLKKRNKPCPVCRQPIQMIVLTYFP
CSC inhib: cancer stem cell inhibition; cancer stem cell-like cells viability, luminescence; inhibition, % at 7.5 µM; 300,000 compounds, 1.1% hits; AID 2717; in the data active = inhibition above about 75%; tested in HMLE shEcad cells
MPTP inh: blocks calcium-induced mitochondrial swelling. isolated mouse mitochondria, Ca2+ swelling absorbance, 30 min. inhibition, % at 10 µM. 360,000 compounds, 1.4% hits. AID 602449;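 active = inhibition of 50% or more, scaled per plate between neutral and stimulator controls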
SKKanGAS inh: SKKanGAS growth inhibition | S. pyogenes SKKanGAS, kanamycin growth, BacTiter-Glo, 6 h | inhibition, % at 7.5 µM | 300,000 compounds, 1.3% hits | AID 1662;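 active = mean replicate score, as percent of positive control median, at least 50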;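 also: strain carries kanamycin resistance gene driven by streptokinase promoter and grows in 40 µg/ml kanamycin; loss of luminescence reflects streptokinase promoter inhibition or plain growth inhibition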
Beta apoptosis: beta cell apoptosis inhibition | INS-1E cytokine-induced death, ATP luminescence, 48 h; percent of positive-control rescue, neutral wells zero | protection from apoptosis, % (concentration not given with the values) | 300,000 compounds, 0.8% hits | AID 435005;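 active = Every replicate reaches about 75%, or at least half do and their mean reaches it too, limit read from the data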;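 also: higher means more ATP so stronger rescue from cytokine killing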
Mdm2-MdmX conf: human Mdm2/MdmX binding inhibition, confirmed | shares compounds with Mdm2-MdmX inh | inhibition, % at 8 µM | luminescent assay | 10,000 compounds, 55% hits; in the data active = inhibition above about 40%
Full FLuc ctr: inhibits full-length luciferase, flagging false Mdm2/MdmX hits; SaOS-2 full-length luciferase counterscreen, luminescence; 6,200 compounds, 77% hits; inhibition, % at 8 µM; shares compounds with Mdm2-MdmX inh;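 active = mean inhibition at 8 µM reaching about 37%, which flags the compound as non-specific, limit read from the data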;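 also: p53-null SaOS-2 cells with luciferase driven by a doxycycline-inducible promoter; compound on cells about two nights before reading with doxycycline added after day one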
Hits are given with their value; – = inactive; ? = inconclusive; · = no result given.

SMILES	Calb FLC	Mdm2-MdmX inh	CSC inhib	MPTP inh	SKKanGAS inh	Beta apoptosis	Mdm2-MdmX conf	Full FLuc ctr
COc1cc(-c2noc(C)c2-c2ccc3[nH]ccc3c2)cc(OC)c1OC	–	82	–	–	–	–	77	54
Cc1ccccc1-n1nnnc1Sc1nnnn1-c1ccccc1	·	98	–	–	·	–	83	54
CCCCCC1(C)NC(=S)N(c2ccccc2)N1 (configuration not stated)	·	–	–	–	–	–	·	·
COc1ccc(/C(C)=N/NC(=O)c2nnn(-c3nonc3N)c2-c2ccccc2)cc1	–	60.8	·	–	–	–	–	·
CC(C(=O)OCC(=O)c1ccc([N+](=O)[O-])cc1)N1C(=O)C2C3C=CC(C3)C2C1=O (configuration not stated)	–	–	–	–	–	–	·	·
O=C(CCN1C(=O)c2ccccc2C1=O)c1cnc[nH]1	·	·	·	–	·	·	·	·
CCOC(=O)CN1C(=O)C(=O)N(Cc2ccccc2)C1=O	–	–	–	–	–	–	·	·
COc1cc2cc(CN(CCc3ccccc3C)C(=S)NCCCN3CCOCC3)c(=O)[nH]c2cc1OC	–	52	–	–	–	–	–	·
CC1=NN(c2ccccc2)C(=O)/C1=C/C=C/c1ccc(N(C)C)cc1	–	·	·	–	–	·	·	·
COc1ccc2sc(-c3ccc(N(C)C)cc3)c(C#CC(C)(C)O)c2c1	·	–	–	–	·	–	·	·
CN(C)CCCn1c(=O)n(CCc2ccccc2)c(=O)c2c3c(sc21)CCCCC3	–	77.0	–	–	–	·	–	·
COc1ccc(NC(=O)N(C)[C@H]2C[C@H]3c4[nH]c5ccc(-c6cccc(C)c6)cc5c4CCN3C[C@H]2[C@H](C)O)cc1	·	·	·	–	·	·	·	·
CCOC(=O)N/N=C(\CCC(=O)O)c1cccs1	–	–	–	–	–	–	·	·
COc1ccc(CC(=O)Nc2cccc(-c3nnc(-c4ccc(C)cc4)o3)c2)cc1OC	?	72	–	–	–	–	75	67
CCCCCC(=O)Nc1ccc2oc(-c3cncc(Br)c3)nc2c1	–	58	–	–	–	–	–	·
CCOC(=O)c1ccc(N=c2sc(C(=O)OC)cc(=O)n2-c2ccc(C(=O)OCC)cc2)cc1	–	82.9	–	–	–	–	–	·
C/C(=N\NC(=O)c1ccc(F)cc1)c1ccccn1	–	97	104	–	89	111	60	58
CCCN(CCC)CCCNC(=S)Nc1ccc2nc(N3CCN(CC)CC3)cc(C)c2c1	–	52.9	–	–	–	–	–	·
CCCCCCCCCCCCCCCC[N+](C)(C)CCl	·	·	·	–	·	·	·	·
COc1cccc(N(C(=O)Cn2nnc(-c3ccc(Cl)cc3)n2)C(C(=O)NCC2CCCO2)c2ccc(C)cc2)c1 (configuration not stated)	–	55.8	–	–	–	–	–	·
O=C(NC(Cc1ccccc1)c1nc2ccccc2[nH]1)C1CC(=O)N(c2ccc3c(c2)OCCO3)C1 (configuration not stated)	–	–	–	–	–	–	·	·
COc1ccc(C(NC(=O)C2CCN(CCCOc3ccccc3)CC2)c2cccs2)cc1 (configuration not stated)	·	·	·	–	·	·	·	·
COC(=O)Nc1ccc(S(=O)(=O)N2CCCC(C(=O)N3CCOCC3)C2)cc1 (configuration not stated)	–	–	–	–	–	–	·	·
CCc1ccc2c(c1)C1(C(=O)N2)N2CCCC2C(C(=O)c2ccc3ccccc3c2)C12C(=O)Nc1ccccc12 (configuration not stated)	–	91	159	–	–	121	–	91
CCCCC1(COC(=O)CCC(=O)O)C(=O)N(c2ccccc2)N(c2ccccc2)C1=O	·	–	–	–	·	–	·	·
SMILES	Calb FLC	Mdm2-MdmX inh	CSC inhib	MPTP inh	SKKanGAS inh	Beta apoptosis	Mdm2-MdmX conf	Full FLuc ctr
COc1cccc2c1C(=O)c1c(O)c3c(c(O)c1C2=O)C[C@@](O)(C(=O)CO)C[C@@H]3OC1CC(N)C(O)C(C)O1 (some centres not stated)	·	·	·	–	·	·	·	·
CCOC(=O)c1c(NC(=O)COc2cccc3c2CCN(CC)C3=O)sc2c1CCC2	–	59.9	–	–	–	–	–	·
Cc1noc2ncnc(Sc3c(Cl)cccc3Cl)c12	–	54	–	–	–	–	–	·
CC(C)Oc1ccccc1C1CC(=O)Nc2cc3c(cc21)OCO3 (configuration not stated)	–	70	–	–	–	–	61	84
COc1ccc(-c2cc(=O)n(CCC#N)[nH]2)cc1	–	–	–	–	–	–	·	·
CCOc1ccc(OCC)c(NC(=O)CSc2nc3c(c(=O)n(C)c(=O)n3C)n2C(C)C)c1	–	–	–	–	–	–	·	·
Cc1cc(NC(=O)CCC(=O)N(Cc2ccco2)C(C(=O)NC2CCCC2)c2ccccc2C)no1 (configuration not stated)	–	–	–	–	–	–	·	·
CCC1CCCCN1S(=O)(=O)c1ccc(C(=O)Nc2nnc(-c3ccccc3Cl)o2)cc1 (configuration not stated)	–	62.6	·	–	109.8	–	–	·
O=C(NCCc1ccccc1)c1nccc2ccccc12	–	–	–	–	–	–	·	·
COc1ccc(NC(=O)CSCC(=O)N(C)CC(=O)Nc2c(C)cccc2C)cc1	·	–	–	–	·	–	·	·
COc1ccc(N2CCN(C(=O)c3ccc4c(=O)n(Cc5ccc6c(c5)OCO6)c(=O)[nH]c4c3)CC2)cc1	–	–	–	–	–	–	·	·
Cc1c(Cc2ccccc2)sc(NC(=O)Cc2ccccc2)c1C(N)=O	–	–	–	–	–	–	·	·
CCOC(=O)c1[nH]c(C)c(C(=O)NC2CCN(C(=O)OCC)CC2)c1C	–	–	–	–	–	–	·	·
O=c1c2ccccc2c(/C=N/n2cnnc2)c(O)n1-c1ccccc1	?	–	–	–	–	–	·	·
CC(=O)Nc1ccc(Nc2cc(C)nc3c(-c4ccc(Cl)cc4)cnn23)cc1	–	81	·	–	–	–	87	156
O=c1c2ccccc2sn1-c1ccccc1	–	76	–	–	100	–	–	·
CC1=NN(c2ccccc2)C(=O)/C1=C\C=C\c1ccccc1	–	66	102	–	–	–	45	–
O=C(c1ccco1)N1CCN(C(=O)c2snc3ccc(Cl)cc23)CC1	–	–	–	–	–	–	·	·
COc1cccc(/C(O)=C/c2nc3ccc(C(=O)NCCc4ccc(Cl)cc4)cc3[nH]c2=O)c1	–	·	·	–	–	·	·	·
Cc1cc(N2CCOCC2)n2ncc(-c3ccc(Cl)cc3)c2n1	–	62	–	–	–	–	74	195
Cc1[nH]c2ccccc2c1/C=N/Nc1nc(N2CCCCC2)nc(N2CCCCC2)n1	–	–	–	–	–	–	·	·
N#Cc1ccc(C(=O)Nc2nnc(-c3ccccn3)o2)cc1	–	–	–	–	–	–	·	·
C=C[C@H](CC(C)C)N(Cc1ccccc1)S(=O)(=O)N(Cc1ccccc1)[C@@H](C=C)CC(C)C	·	83	–	–	·	84	–	·
COc1ccc(-c2csc(NC(=S)NC(=O)c3ccc4ccccc4c3)n2)cc1OC	–	78	–	–	–	–	–	·
O=C1C(c2ccc(F)cc2)N(Cc2ccc3c(c2)OCO3)C(=O)CN1C1CCCCCC1 (configuration not stated)	–	–	·	–	–	–	·	·
